Assay results from PubChem BioAssay AID485346 (Sanford-Burnham Center for Chemical Genomics, 2010).
In all, about 330,000 compounds went through this assay and about 10,000 (3%) were called active.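 How the source made its calls: active means inhibition of at least 50% at 8 µM in the primary screen; inactive means the rest.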 For the sample, actives were picked, then their nearest neighbours and some compounds at random.

target: Protein Mdm4 (Homo sapiens) + E3 ubiquitin-protein ligase Mdm2 (Homo sapiens) (UniProt O15151+Q00987); assay: disruptors of Mdm2/MdmX RING complex – cell-based, luminescence, split luciferase, SaOS-2, uHTS, primary screen (AID 485346); details: SaOS-2 split-luciferase Mdm2/MdmX complementation, at 8 µM, stronger effect = higher value
Sequence (O15151 whole entry, looked up): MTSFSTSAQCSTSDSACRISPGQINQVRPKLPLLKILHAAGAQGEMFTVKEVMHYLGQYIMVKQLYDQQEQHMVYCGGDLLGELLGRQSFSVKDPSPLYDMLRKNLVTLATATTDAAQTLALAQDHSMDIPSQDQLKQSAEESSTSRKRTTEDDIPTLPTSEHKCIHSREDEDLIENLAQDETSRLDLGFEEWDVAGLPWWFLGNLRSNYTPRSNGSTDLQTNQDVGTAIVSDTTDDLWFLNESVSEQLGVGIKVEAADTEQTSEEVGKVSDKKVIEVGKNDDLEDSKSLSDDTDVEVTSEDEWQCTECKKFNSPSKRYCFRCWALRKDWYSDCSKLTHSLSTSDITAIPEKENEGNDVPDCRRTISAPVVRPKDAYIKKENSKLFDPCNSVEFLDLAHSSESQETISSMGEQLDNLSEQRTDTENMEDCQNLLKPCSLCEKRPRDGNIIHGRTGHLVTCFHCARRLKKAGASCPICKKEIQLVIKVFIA
Sequence (Q00987 whole entry, looked up): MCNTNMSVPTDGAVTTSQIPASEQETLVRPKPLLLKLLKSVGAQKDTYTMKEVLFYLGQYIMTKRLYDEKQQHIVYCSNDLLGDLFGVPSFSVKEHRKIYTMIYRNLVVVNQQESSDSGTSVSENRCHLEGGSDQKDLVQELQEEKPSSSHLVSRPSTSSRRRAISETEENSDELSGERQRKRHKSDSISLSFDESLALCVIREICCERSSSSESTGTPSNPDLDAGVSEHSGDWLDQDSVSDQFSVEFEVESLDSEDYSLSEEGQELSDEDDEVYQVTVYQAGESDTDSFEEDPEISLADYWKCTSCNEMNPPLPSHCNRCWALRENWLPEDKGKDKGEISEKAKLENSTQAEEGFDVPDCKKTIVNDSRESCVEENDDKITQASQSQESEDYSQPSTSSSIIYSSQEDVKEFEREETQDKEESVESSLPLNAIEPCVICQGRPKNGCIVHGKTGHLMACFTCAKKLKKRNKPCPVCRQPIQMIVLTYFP

Row | Compound | inhibition
1 | Cc1ccnc(SCC(=O)Nc2cccc(S(=O)(=O)N3CCOCC3)c2)n1 | 15.8% (inactive)
2 | CC(=O)Nc1ccc(NS(=O)(=O)c2ccc3c(c2)NC(=O)CC(=O)N3)cc1 | 9.58% (inactive)
3 | O=C(NCCN1CCOCC1)c1cc(Sc2cccc(Cl)c2)nc2ccccc12 | -2.97% (inactive)
4 | CCc1ccc2nc(N(CCCN(C)C)C(=O)c3ccc4c(c3)OCCO4)sc2c1 | 39.7% (inactive)
5 | Cc1ccc(C(=O)NCC(=O)O)s1 | 14% (inactive)
6 | NC(=O)c1cc2ccccc2o/c1=N/NC(=O)c1cccc(F)c1 | 1.22% (inactive)
7 | CCCN=C1N(C)C[C@@H]2[C@@H]3C(=O)N(Cc4ccccc4)C(=O)[C@@H]3[C@](C)(C(=O)OC)N12 | -2.26% (inactive)
8 | Cc1c(C=O)c2ccccn2c1C(=O)c1ccncc1 | 22.9% (inactive)
9 | COc1ccc(NC(=O)CSCc2ccc([N+](=O)[O-])cc2)cc1OC | 22.2% (inactive)
10 | CCC1CCC2(CC1)NC(=O)N(CC(=O)Nc1ccc(OC)cc1)C2=O (stereo not drawn) | 18.6% (inactive)
11 | Cc1cccc(-n2ncc(C#N)c2-n2cccc2)c1 | 18.1% (inactive)
12 | Cc1cc(-c2ccc(S(=O)(=O)N3CCc4ccccc4C3)s2)on1 | -2.71% (inactive)
13 | COc1ccc(/C=C/C(=O)c2ccc(NS(=O)(=O)c3ccc(C)cc3)cc2)cc1O | 65.1% (active)
14 | COc1ccc(C2C(C#N)=C(N)Oc3cc(N)ccc32)cc1OC (stereo not drawn) | 50.9% (active)
15 | Cc1cccc(NC(=S)NCCN(C2CCCCC2)C2CCCC2)c1 | 44.3% (inactive)
16 | Cc1noc(C)c1C(=O)NCC1COc2ccccc2O1 (stereo not drawn) | 26.4% (inactive)
17 | O=C(COC(=O)Cn1[nH]c(=O)c2ccccc2c1=O)Nc1c(Cl)cccc1C(F)(F)F | -4.75% (inactive)
18 | CCOC(=O)C1CCN(C(=O)c2ccccc2N(C)S(=O)(=O)c2ccccc2)CC1 | -12.4% (inactive)
19 | Brc1ccc(C2CC(c3ccccc3)=Nc3ccccc3N2)cc1 (stereo not drawn) | -130% (inactive)
20 | O=C(/C=C/c1ccc(Cl)cc1)Nc1ccc(Br)cn1 | 77.5% (active)
21 | CCCCCCC(=O)N(O)C1CC(=O)N(c2ccccc2)C1=O (stereo not drawn) | 61.2% (active)
22 | Cc1nc2ccccc2c(=O)n1NC(=O)c1ccccc1 | -5.89% (inactive)
23 | COC(=O)c1ccc(C2CC(=O)Nc3cc(OC)c(OC)cc32)cc1 (stereo not drawn) | 7.38% (inactive)
24 | O=C(Cn1nnc(-c2ccccc2)n1)N/N=C/c1ccc(-c2ccc(Cl)cc2)o1 | 69.4% (active)

Row | Compound | inhibition
25 | CCCCN(CC(=O)Nc1cccc(S(=O)(=O)N2CCCC2)c1)Cc1nc2ccccc2c(=O)[nH]1 | 15.4% (inactive)
26 | COc1ccc(-c2[nH]ncc2CN(C)Cc2c(C)n[nH]c2C)c(OC)c1 | 15.3% (inactive)
27 | CCOC(=O)c1c(C)oc2cc(Sc3ccccc3)c(O)c(O)c12 | 34.7% (inactive)
28 | O=C(NCc1ccccc1CN1CCCC1)C1CCN(S(=O)(=O)c2ccc(Cl)cc2)CC1 | 3.2% (inactive)
29 | Cc1ccccc1OCC(=O)Nc1ccc(S(=O)(=O)N2CCOCC2)cc1 | -21.2% (inactive)
30 | Cc1cccc(N2C(=O)N3[C@H](c4ccc(F)cc4)[C@@H]4C(=O)N(C5CCCCC5)C(=O)[C@@H]4[C@]3(Cc3ccccc3)C2=O)c1 | 18.2% (inactive)
31 | CC(Nc1nc(N2CCCC2)nc2ccccc12)c1ccccc1 (stereo not drawn) | 70.8% (active)
32 | CC(C(=O)Nc1ccc(F)c(F)c1F)N1CCCCCC1 (stereo not drawn) | 24.1% (inactive)
33 | O=C1CN(C(=O)c2cc(F)cc(F)c2)c2ccccc2N1 | 21% (inactive)
34 | Cc1ccc(S(=O)(=O)CC(=O)Nc2nnc(C)s2)cc1 | 7.87% (inactive)
35 | CC(C)(C)c1ccc(/C=C/C(=O)Nc2ncccn2)cc1 | -199% (inactive)
36 | Cc1cc2oc(C(=O)Nc3c(C)n(C)n(-c4ccccc4)c3=O)c(C)c2cc1Cl | 23.4% (inactive)
37 | Cc1ccc(CNC(=O)CCCNC(=O)c2ccc(Cl)cc2)n1C | 22.5% (inactive)
38 | CCOc1ccc(CCNC(=O)CSc2cc(=O)n(C)c3ccc(Cl)cc23)cc1OCC | 4.16% (inactive)
39 | OCCCNc1nccc(-c2cc(Nc3cccc(Cl)c3)ncn2)n1 | 100% (active)
40 | FC(F)(F)c1nnc2c3ccccc3c(Cl)nn12 | 64.4% (active)
41 | COc1ccc(C)cc1NC(=O)CCCN1C(=O)NC(C)(C)C1=O | 7.88% (inactive)
42 | O=C(/C=C/c1ccc(Cl)c([N+](=O)[O-])c1)c1cccnc1 | 84.3% (active)
43 | O=C(Nc1ccc2sc3ccccc3c(=O)c2c1)c1ccccc1Cl | -48% (inactive)
44 | CC1=C(C(N)=O)C(c2ccc(F)cc2)n2nc(CCCO)nc2N1 (stereo not drawn) | 1.82% (inactive)
45 | O=C(c1cc(=O)c2ccccc2o1)N1CCN(c2ccccc2)CC1 | 17.2% (inactive)
46 | COc1ccc(CCNC(=O)c2cnc(Cl)c(Cl)c2)cc1 | -0.067% (inactive)
47 | Cc1c(CN2CCC(CO)(CCOc3ccccc3)CC2)[nH]c2ccc(Cl)cc12 | 89.6% (active)
48 | COc1cc(NS(=O)(=O)c2ccc3ccccc3c2)c2ncccc2c1 | 94.8% (active)

Row | Compound | inhibition
49 | CCN(CC)CCn1cnc2c1c(=O)n(CCOC(=O)c1cc(OC)c(OC)c(OC)c1)c(=O)n2C | 11.6% (inactive)
50 | O=C(O)c1ccccc1CSc1nc2ccccc2s1 | -21.2% (inactive)
51 | CCNC(=O)COc1cc(C)c(Br)c(C)c1 | 15.7% (inactive)
52 | COc1ccc(CNC(=O)COC(=O)CCS(=O)(=O)c2ccc(C)cc2)cc1OC | 21.8% (inactive)
53 | COc1ccc(-c2nc3cnccn3c2NC2CCCCC2)cc1-c1cccc(Cl)c1 | 34.9% (inactive)
54 | O=C(NCCC1=CCCCC1)c1ccc(-n2cncn2)cc1 | -91.1% (inactive)
55 | CC1CCN(C(=O)CCc2nnc3ccc(NCc4ccco4)nn23)CC1 | 22.2% (inactive)
56 | COC(=O)c1ccccc1NC(=O)CSc1nnnn1C | -3.43% (inactive)
57 | CCOC(=O)C1(CCOc2ccccc2)CCN(Cc2ccc(C#CCCO)cc2)CC1 | 27.4% (inactive)
58 | COc1ccccc1NC(=O)/C=C/C(N)=O | 6.78% (inactive)
59 | Cc1ccc(NN=Nc2nc3c([nH]2)c(=O)n(C)c(=O)n3C)cc1 | -16.4% (inactive)
60 | COc1ccc(S(=O)(=O)N2CCN(C(=O)N(C)C)C2C)cc1 (stereo not drawn) | -11.6% (inactive)
61 | O=C(COC(=O)c1cccnc1Cl)Nc1ccc(S(=O)(=O)N2CCOCC2)cc1 | 5.66% (inactive)
62 | Cc1ccc(S(=O)(=O)c2nnn3c2nc(N2CCN(c4ccccn4)CC2)c2ccccc23)cc1 | 10.2% (inactive)
63 | CCN(CC)S(=O)(=O)c1ccc2c3c(cccc13)C(=O)S2 | 39.8% (inactive)
64 | Cc1cn(C2OC[C@@H](O)[C@@H]2CO)c(=O)[nH]c1=O (stereo partly drawn) | -25.3% (inactive)
65 | CC(C)Cc1ccc(C(C)C(=N)N)cc1 (stereo not drawn) | -18.4% (inactive)
66 | O=C(Nc1ccc(Cl)cc1)Nc1ccc(C(=O)N2CCOCC2)cc1 | 9.36% (inactive)
67 | CCCc1nc(NCc2ccc3c(c2)OCO3)c2nnn(Cc3ccccc3Cl)c2n1 | 75.2% (active)
68 | Cn1c(N)cc(-c2ccc(F)cc2)c(C#N)c1=O | 14% (inactive)
69 | CC(=O)c1c(C)[nH]c(C(=O)OCC(=O)NCCC(C)C)c1C | 17.9% (inactive)
70 | CCc1cccc(C)c1NC(=O)COC(=O)CNC(=O)c1cccs1 | -18.9% (inactive)
71 | CCN(CC)CCN(C(=O)c1ccc(S(=O)(=O)N2CCOCC2)cc1)c1nc2cc3c(cc2s1)OCCO3 | 4.55% (inactive)
72 | COc1ccc(S(=O)(=O)N2CCOCC2)cc1NC(=O)CSc1cc(C)ccc1C | 9.92% (inactive)

Row | Compound | inhibition
73 | CCn1cc(CN2CCC(C(=O)Nc3cccc(-c4cccc(Cl)c4)c3)CC2)cn1 | 73% (active)
74 | CN(c1ccccc1)S(=O)(=O)c1cc(C(=O)N2CCN(c3ncccn3)CC2)ccc1Cl | 77.3% (active)
75 | COc1ccc(C(=O)/C=C/Nc2ccccn2)cc1 | 56.3% (active)
76 | CC#CC[N+](C)(C)CCCCCC | -0.896% (inactive)
77 | COc1ccc(C2C(C#N)=C(/N=C/N3CCOCC3)OC3=C2C(=O)CC(C)(C)C3)cc1OC (stereo not drawn) | -7.65% (inactive)
78 | CCN1C(=S)N[C@@H](CCc2ccccc2)[C@H](C(=O)OC)[C@H]1C | 6.92% (inactive)
79 | COc1cccc(NC(=O)CSc2nnc(C3CCCCC3)n2N)c1 | 18.3% (inactive)
80 | O=C(COC(=O)/C=C/c1ccc(Br)o1)Nc1cccc(S(=O)(=O)N2CCOCC2)c1 | 26.4% (inactive)
81 | O=C1CSc2ccc(S(=O)(=O)NCc3ccccc3)cc2N1 | -3.1% (inactive)
82 | COc1ccc(-n2c(SCC(=O)Nc3sc4c(c3C#N)CCCC4)nnc2-c2ccc(O)cc2)cc1 | 33.8% (inactive)
83 | O=C(/C=C/Sc1ncn[nH]1)c1ccc(Cl)cc1 | 97.6% (active)
84 | COc1ccc(CC(=O)N[C@@H]2c3cc(OC)c(OC)cc3C[C@H]2OCc2ccccc2)cc1 | 38.6% (inactive)
85 | O=C(COc1ccccc1O)NC1CCCC1 | 7.91% (inactive)
86 | Brc1ccc2ncnc(NCc3cccnc3)c2c1 | 73.1% (active)
87 | COc1cc(/C=N/NC(=O)Nc2ccccc2)ccc1OCCOc1ccccc1C | 63.8% (active)
88 | N#Cc1cccc(CSc2ncnc(N)n2)c1 | 7.81% (inactive)
89 | CN=c1scc(-c2cc(OC)ccc2OC)n1/N=C/c1c(C)[nH]c2ccccc12 | 20.3% (inactive)
90 | Clc1ccc(Cn2ncc3c(NCc4cccnc4)ncnc32)cc1 | 20.9% (inactive)
91 | CN(C(=O)c1cccc(NC(=O)Cc2cccc([N+](=O)[O-])c2)c1)C1CCCCC1 | 18.4% (inactive)
92 | Cc1ccc(C(=O)NNc2ncnc3ccccc23)cc1 | -48.9% (inactive)
93 | COc1ccccc1C1=CC(=O)C[C@H](c2ccc(F)cc2)C1 | -0.761% (inactive)
